# Data: PubChem BioAssay (Tox21)
# Values joined by “and” are separate entries in the source; they are usually repeats but may differ in a detail not shown here. Equal values may be shown once. Inconclusive results are not listed. The source holds several records for some structures; these can differ, active in one and inactive in another. Active and inactive are the calls of the source. The call rests on the fitted dose curve; in most records, active means well fitted cell-killing curve with a large enough effect in the repeat runs; inconclusive means weak or mixed curves, or effect the other way; inactive means no such curve, though single readings can be large or run the other way.
# Experiment: qHTS assay to identify small molecule antagonists of the sonic hedgehog signaling (Shh) pathway - cell viability counter screen (AID 1259367); further: nearly all actives have a fitted effect of over 55% in size
# Conditions: NIH/3T3 Gli1-Luc viability, CellTiter-Fluor, 24 h; series mostly up to 92.4 µM; viability change, negative = cytotoxic: at the top concentration
# Text: National Center for Advancing Translational Sciences [NCATS]
# NIH Chemical Genomics Center [NCGC]
# U.S. Environmental Protection Agency [EPA]
# National Institutes of Environmental Health Sciences [NIEHS]
# National Toxicology Program [NTP]
# U.S. Food and Drug Administration [FDA]
# The sonic hedgehog (Shh) pathway is essential for normal embryonic development. Dysregulation of the Shh pathway can cause severe developmental defects in organs. Therefore chemicals that interfere with the pathway are potential developmental toxicants. A cell line designated 3T3Gli1-Luc (DMB/OARSA/CFSAN/FDA, Laurel, MD), a NIH/3T3 derived clone containing stably integrated Gli1-Luc reporter is used to detect chemical interference of the Shh pathway, by changes in the expression of the firefly Luc gene under the control of the Gli1 transcriptional response element. This cell line was used to screen Tox21 libraries for identifying and prioritizing the potential developmental toxicants that interfere Shh pathway. Conditioned medium-stimulated mode was used to screen for chemicals inhibiting Shh signaling. The cytotoxicity of the compounds was tested in parallel by measuring the cell viability using CellTiter-Fluor assay system (Promega, Madison, WI) in the same wells.
# Tox21 Assay Protocol Summary:
# 3T3 Gli1-Luc cells were dispensed at 2,000 per well in 5uL of culture medium into white solid bottom 1536-well plates (Greiner Bio-One, Monroe, NC) using a Multidrop Combi (Thermo Scientific, Waltham, MA) dispenser. The assay plates were incubated at 37 C and 5% CO2 for 4hr, and then 23nL of compounds dissolved in DMSO and positive control were transferred using a Pintool station (Wako, San Diego, CA). The compound transfer was followed by the addition of 1ul conditioned medium or assay buffer using two separate tips of Flying Reagent Dispenser (FRD, Aurora Discovery, San Diego, CA). The assay plates were incubated at 37C and 5% CO2 for 24hr. For viability read, after 23hr of compound treatment, 1uL of CellTiter-Fluor reagent (Promega Corporation, Madison, WI) was added to each well of the assay plates using Flying Reagent Dispenser (FRD, Aurora Discovery, San Diego, CA) and incubated the assay plates at 37C for 1hr. The fluorescence signal was quantified using a ViewLux plate reader (Perkin Elmer, Shelton, CT).
# On the % scale 0 is the no-effect control and ±100 the full control effect; potency means the concentration at half of the fitted maximal effect.
Compound,"viability change, negative = cytotoxic",Potency
CCCCC(CC)COC(=O)c1ccccc1C(=O)OCC(CC)CCCC (stereo not given),0.373% (inactive),
CCCCCON=O,-0.789% (inactive),
C#CCO,-0.867% (inactive),
CCN(CC)C(=S)S,,7.65 µM (active) and inactive
O=[N+]([O-])c1ccccc1-c1ccccc1,-0.372% (inactive),
COP(=O)(OC)Oc1ccc([N+](=O)[O-])cc1,-8.47% (inactive),
O=NN(CCO)CCO,-2.32% (inactive),
CN(C)C(=S)SSC(=S)N(C)C,,191 nM (active) and 611 nM (active) and 1.19 µM (active)
Clc1ccc(C2(Cn3cncn3)OCCO2)c(Cl)c1,-1.81% (inactive),
COc1nc(C)nc(NC(=O)NS(=O)(=O)c2ccccc2Cl)n1,0.869% (inactive),
Nc1ccc(Cl)cc1C(=O)c1ccccc1F,-6.02% [at 42.5 µM] (inactive),
CCC1(CC)C(=O)N=C(O)NC1=O,0.801% (inactive),
CCOC(=O)Cc1ccccc1,1.07% (inactive),
CC(C)(C)c1ccc(OP(=O)(Oc2ccccc2)Oc2ccccc2)cc1,-15.1% (inactive),
OCC(Br)CBr (stereo not given),1.38% (inactive),
CC(Cc1ccc(OCC(=O)O)cc1)NCC(O)c1csc(C(F)(F)F)n1 (stereo not given),,3.86 µM (active)
COP(=S)(NC(C)C)Oc1ccc(C)cc1[N+](=O)[O-] (stereo not given),3.22% (inactive),
CC(C)Br,2.03% (inactive),
Cc1cc2c3c(c1)C(c1ccccc1)=N[C@@H](NC(=O)c1ccncc1)C(=O)N3CC2,-6.24% (inactive),
CCNS(=O)(=O)C(F)(F)C(F)(F)C(F)(F)C(F)(F)C(F)(F)C(F)(F)C(F)(F)C(F)(F)F,,65.7 µM (active)

Compound,"viability change, negative = cytotoxic",Potency
C[N+]1(C)[C@@H]2CC[C@H]1CC(OC(=O)C(CO)c1ccccc1)C2 (stereo not given in full),4.08% [at 42.5 µM] (inactive),
c1ccc(N=NNc2ccccc2)cc1,-19.3% (inactive),
Fc1ccc(C(OCCN2CCN(CCCc3ccccc3)CC2)c2ccc(F)cc2)cc1,,21.1 µM (active)
[Cl-].[Cl-].[Sn+2],5.39% (inactive),
CC[C@H](C)[C@H]1O[C@]2(C=C[C@@H]1C)C[C@@H]1C[C@@H](C/C=C(\C)[C@@H](O[C@H]3C[C@H](OC)[C@@H](O[C@H]4C[C@H](OC)[C@@H](NC)[C@H](C)O4)[C@H](C)O3)[C@@H](C)/C=C/C=C3\CO[C@@H]4[C@H](O)C(C)=C[C@@H](C(=O)O1)[C@]34O)O2,,13.7 µM (active)
Nc1c(Cl)c(Cl)c(Cl)c(Cl)c1Cl,-5.43% (inactive),
CCO/N=C(\CC)C1=C(O)CC(c2c(C)cc(C)cc2C)CC1=O (stereo not given),-8.41% (inactive),
COc1c2c(cc3c1OCO3)CCN(C)C2,-4.24% [at 42.5 µM] (inactive),
C=CCBr,3.72% (inactive),
O.O.O.O=C([O-])[C@H]([O-])[C@@H]([O-])C(=O)[O-].O=C([O-])[C@H]([O-])[C@@H]([O-])C(=O)[O-].[K+].[K+].[Sb+3].[Sb+3],-9.94% (inactive),
CC(=O)[O-].CC(=O)[O-].O.O.O.[Pb+2],6.22% (inactive),
CCC[CH2][Sn]([CH2]CCC)([O]C(C)=O)[O]C(C)=O,,27.6 µM (active)
O=C(Cl)c1ccccc1F,1.63% (inactive),
c1csc(-c2ccc(-c3cccs3)s2)c1,4.45% (inactive),
Cc1cnc2c(C(=O)O)c(Cl)ccc2c1,2.81% (inactive),
Oc1cc(Cl)cc(Cl)c1,-17.5% (inactive),
CC(=O)O.CC(=O)O.CC(=O)O.CC(=O)O.CC(=O)O.CC(=O)O.CC(=O)O.O.O.[Cr].[Cr].[Cr],3.61% (inactive),
CC(O)C(=O)[O][Hg][c]1ccccc1 (stereo not given),,1.22 µM (active)
CCC[CH2][Sn]([CH2]CCC)([CH2]CCC)[CH2]CCC,,21.7 µM (active)
ClC1(Cl)C2(Cl)C3(Cl)C4(Cl)C(Cl)(Cl)C5(Cl)C3(Cl)C1(Cl)C5(Cl)C24Cl (stereo not given),2.58% (inactive),
